PubChem BioAssay (NCATS)
Where “and” joins values, the source holds several entries; their conditions need not be identical. Equal entries are not always repeated. Results filed as inconclusive are left out. Calls of active or inactive are those of the source. Calls follow the shape of the dose curve; as a rule, active = well fitted curve in the direction sought with a large enough effect; inconclusive = small, poorly fitted or top-dose-only effect, or another doubt; inactive = no such curve, though single readings can be large; an effect the other way counts as inactive or inconclusive. *1 amine or outer side, *2 acyl side, *3 side chain or, on linkers, in order; H or OH if unused. Where a SMILES comes first, the peptide text is derived from it. [ ]: non-standard residue; d: D form. X7 = O=C([C@@H](CC(O)CCl)O[*:1])[*:2]; aIle = CC[C@@H](C)[C@H](N)C(=O)O; NMeV = CN[C@H](C(=O)O)C(C)C; NMeA = CN[C@@H](C)C(=O)O; βAla = NCCC(=O)O

Columns and labels:
[1] = Primary qHTS for inhibitors of nuclear receptor binding SET domain protein 2 (NSD2) in an isogenic RCH-ACV NSD2 p.E1099K mutant (9B) (AID 1645876); also: nearly all actives have a fitted effect of over 70% in size; also: potency is read from the fitted curve at half-maximal effect
[2] = Primary qHTS for inhibitors of nuclear receptor binding SET domain protein 2 (NSD2) in an RCH-ACV wild type WT cells (2C) (AID 1645877); also: nearly all actives have a fitted effect of over 70% in size; also: potency is read from the fitted curve at half-maximal effect
[3] = molecular target: Glutathione peroxidase 1 (Homo sapiens) (UniProt P07203); assay: Primary qHTS Assay for Inhibitors of Recombinant Selenoprotein Glutathione Peroxidase 1 (GPX1) (AID 1845191); also: nearly all actives have a fitted effect of over 65% in size
Method in brief: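 10 nM GPX1 + cpd, 30 min RT; start w/ 1 mM GSH, 0.5 mM cumene hydroperoxide, 0.5 mM NADPH, 100 nM GR, 0.01% BSA; buffer 50 mM Tris-HCl pH 7.5, 2 mM EDTA, 150 mM NaCl; Fl 340/450, 0 & 15 min.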

[4] = molecular target: Phospholipid hydroperoxide glutathione peroxidase GPX4 (Homo sapiens) (UniProt P36969); assay: Primary qHTS Assay for Inhibitors of Recombinant Selenoprotein Glutathione Peroxidase 4 (GPX4) (AID 1845192); also: nearly all actives have a fitted effect of over 65% in size
Method in brief: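 NADPH consumption, followed by fluorescence at 340/450 nm between 0 and 15 min, reports GPX4 activity via coupled glutathione reductase (100 nM). Enzyme 200 nM was pre-exposed to compound 30 min; 0.5 mM cumene hydroperoxide and 1 mM GSH served as substrates.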

[5] = molecular target: Luciferin 4-monooxygenase (Photinus pyralis) (UniProt P08659); assay: Primary firefly luciferase (FLuc) qHTS assay for identification of artifact compounds. (AID 1845220); details: outcome: dose series up to 54.1 µM unless noted; also: nearly all actives have a fitted effect of over 60% in size
Method in brief: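 Compounds sat 15 min at room temperature with 10 uM luciferin and 10 uM ATP (pH 7.6 Tris acetate). Firefly luciferase (10 nM final) was then added, and luminescence was read 5 min later. Data normalized to no-enzyme and DMSO controls were Hill-fitted.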

[6] = test system: Nanoluciferase (engineered Oplophorus gracilirostris luciferase); assay: Primary Nanoluciferase (NLuc) qHTS assay for identification of artifact compounds. (AID 1845222);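 also: 0% = DMSO and -100% = no enzyme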
Method in brief: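 Luminescence from secreted NLuc (filtered, 1:55-diluted S16 cell medium) read 5 min after Nano-Glo substrate; compounds preincubated 15 min, RT. Hill fits of inhibition normalized to DMSO and no-enzyme.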

CRL-7250 = normal cell line; assay: Cytotoxic Profiling of Annotated Libraries Using Quantitative High-Throughput Screening (AID 1296008); details: Five cell lines viability, CellTiter-Glo ATP luminescence, 48-72 h; max response: hits give low values; also: nearly all actives have a fitted effect of over 60% in size; also: potency is read from the fitted curve at half-maximal effect; as to max response: % is scaled to controls: 0 for no effect and ±100 for the full control effect
Method in brief: (§1)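 Cytotoxicity was measured as CellTiter-Glo ATP luminescence, read after 10 min at room temperature. Compound treatment of the cells lasted 48 or 72 hr at 37 degrees Celsius in a qHTS format.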

HEK293 = assay: as above; details: Five cell lines viability, CellTiter-Glo ATP luminescence, 48-72 h; max response: hits give low values
Method in brief: as §1

NIH3T3 = assay: as above; details: Five cell lines viability, CellTiter-Glo ATP luminescence, 48-72 h; max response: hits give low values
Method in brief: as §1

C33A = assay: Primary qHTS to identify gynecologic anti-cancer compounds using libraries of approved drugs and bioactive compounds (AID 1345084); details: Gynecologic cancer cell panel viability, ATPlite luminescence, 48 h; series mostly up to 57.5 µM; also: nearly all actives have a fitted effect of over 55% in size; also: potency is read from the fitted curve at half-maximal effect
Method in brief: (§2)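 Cells, 1,000 per well, were allowed to settle for 16 h at 37 C before compound addition. Five concentrations were tested for 48 h, and viability was read by ATPlite luminescence after 15 min at room temperature.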

CASKI = assay: as above; details: Gynecologic cancer cell panel viability, ATPlite luminescence, 48 h; series mostly up to 57.5 µM
Method in brief: as §2

Es-2 = assay: as above; details: Gynecologic cancer cell panel viability, ATPlite luminescence, 48 h; series mostly up to 57.5 µM
Method in brief: as §2

Hek293T = assay: as above; details: Gynecologic cancer cell panel viability, ATPlite luminescence, 48 h, control line for the selectivity index; series mostly up to 57.5 µM
Method in brief: as §2

OV90 = assay: as above; details: Gynecologic cancer cell panel viability, ATPlite luminescence, 48 h; series mostly up to 57.5 µM
Method in brief: as §2

PA-1 = assay: as above; details: Gynecologic cancer cell panel viability, ATPlite luminescence, 48 h; series mostly up to 57.5 µM
Method in brief: as §2

Tov-21-G = assay: as above; details: Gynecologic cancer cell panel viability, ATPlite luminescence, 48 h; series mostly up to 57.5 µM
Method in brief: as §2

Tov112D = assay: as above; details: Gynecologic cancer cell panel viability, ATPlite luminescence, 48 h; series mostly up to 57.5 µM
Method in brief: as §2

[7] = test system: Zika virus NS2B-NS3 protease (linked construct); assay: Primary screen NINDS Rhodamine qHTS for Zika virus inhibitors (AID 1347160); also: nearly all actives have a fitted effect of over 55% in size
Method in brief: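 Percent inhibition, normalized to uninhibited and enzyme-free controls, is fitted to a 4-parameter Hill equation. Fluorescence change comes from a 15-min cleavage of 1.5 microM bis-peptide Rhodamine110 substrate by 25 nM linked NS2B-NS3 at room temperature.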

[8] = Primary fluorescence-based thiol-reactive (MSTI) qHTS assay for identification of artifact compounds. (AID 1845221);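 also: thiol-reactive compounds lower the probe fluorescence signal; nearly all actives have a fitted effect of over 65% in size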
Method in brief: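 qHTS titration of compound; 4 uM MSTI, PBS pH 7.4, 2% DMSO; 1 h RT, dark; fluorescence 525/598 nm; normalized to Acetyl-MSTI and MSTI; 4-parameter Hill fit.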

HaCat = assay: Cytotoxic Profiling of Annotated Libraries Using Quantitative High-Throughput Screening (AID 1296008); details: Five cell lines viability, CellTiter-Glo ATP luminescence, 48-72 h; max response: hits give low values; also: nearly all actives have a fitted effect of over 60% in size; also: potency is read from the fitted curve at half-maximal effect; as to max response: % is scaled to controls: 0 for no effect and ±100 for the full control effect
Method in brief: as §1

Glutathione peroxidase 1 (Homo sapiens), sequence (P07203 whole entry, looked up): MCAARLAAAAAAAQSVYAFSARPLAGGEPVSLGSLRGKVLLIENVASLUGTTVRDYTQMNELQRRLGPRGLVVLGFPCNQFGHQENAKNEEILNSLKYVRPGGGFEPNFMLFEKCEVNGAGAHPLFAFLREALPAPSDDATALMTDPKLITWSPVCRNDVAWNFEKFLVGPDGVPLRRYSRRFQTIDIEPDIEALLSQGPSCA
Phospholipid hydroperoxide glutathione peroxidase GPX4 (Homo sapiens), sequence (P36969 whole entry, looked up): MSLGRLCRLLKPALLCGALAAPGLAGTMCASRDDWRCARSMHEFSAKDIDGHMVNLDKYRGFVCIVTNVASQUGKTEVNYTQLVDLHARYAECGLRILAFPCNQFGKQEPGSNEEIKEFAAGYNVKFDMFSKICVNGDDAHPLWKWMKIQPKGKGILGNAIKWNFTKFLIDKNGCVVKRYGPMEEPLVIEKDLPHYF

C=C1C[C@]2(O)[C@@]3(C)CCC(=O)C(C)(C)C3=C(O)C(=O)[C@@]2(C)[C@@H]2C(=O)O[C@@](C)(C(=O)OC)C(=O)[C@@]12C
inactive: Potency [1] | Potency [2] | Potency [3] | Potency [4] | outcome [5] | Potency [6] | max response (CRL-7250) 2.22% | outcome (HEK293) | max response (NIH3T3) 1.84% | Potency (C33A) | Potency (CASKI) | Potency (Es-2) | Potency (Hek293T) | Potency (OV90) | Potency (PA-1) | Potency (Tov-21-G) | Potency (Tov112D)

C=C(CO)C(=O)O[C@H]1CC(=C)[C@@H]2C[C@H](O)C(=C)[C@@H]2[C@H]2OC(=O)C(=C)[C@@H]21
inactive: Potency [7] | Potency [3] | Potency [4] | Potency [8] | Potency [6] | max response (CRL-7250) -4.04% | max response (HaCat) 4.94% | Potency (C33A) | Potency (CASKI) | Potency (Hek293T) | Potency (OV90) | Potency (PA-1) | Potency (Tov-21-G) | Potency (Tov112D)
active: Potency [1] 4500 nM | Potency [2] 2010 nM | Potency (HEK293) 5700 nM

C[C@]12CC[C@H](O)C[C@H]1CC[C@@H]1[C@@H]2[C@H](O)C[C@]2(C)[C@@H](c3ccc(=O)oc3)CC[C@]12O
active: Potency [1] 16.3 nM | Potency [2] 45.9 nM | Potency (CRL-7250) 10.3 nM | Potency (HEK293) 36.6 nM | Potency (HaCat) 146 nM | Potency (CASKI) 501 nM | Potency (Es-2) 100 nM | Potency (OV90) 355 nM | Potency (PA-1) 355 nM | Potency (Tov-21-G) 100 nM
inactive: Potency [7] | Potency [3] | Potency [4] | outcome [5] | Potency [8] | Potency [6]

Cc1sc2c(c1C)C(c1ccc(Cl)cc1)=NC(CC(=O)Nc1ccc(O)cc1)c1nnc(C)n1-2 (configuration not stated)
inactive: Potency [7] | Potency [4] | outcome [5] | Potency [6] | max response (HaCat) -9.94% | Potency (C33A) | Potency (CASKI) | Potency (Es-2) | Potency (Hek293T)
active: Potency [1] 129 nM and 263 nM | Potency [2] 129 nM and 296 nM | Potency (CRL-7250) 1160 nM | Potency (HEK293) 1460 nM | Potency (NIH3T3) 1300 nM | Potency (PA-1) 1780 nM

COC1C(O)C(C)OC(OC2C(CO)O[C@@H](O[C@@H]3CC4CCC5C(CC[C@]6(C)[C@@H](C7=CC(=O)OC7)CC[C@]56O)[C@@]4(C)[C@H](OC(C)=O)C3)C(O)C2O)C1O (some centres not stated)
active: Potency [1] 2160 nM | Potency [2] 2420 nM | Potency (CRL-7250) 2170 nM | Potency (HEK293) 2430 nM | Potency (HaCat) 4320 nM | Potency (C33A) 3550 nM | Potency (Es-2) 6310 nM | Potency (Hek293T) 3550 nM | Potency (Tov-21-G) 3550 nM | Potency (Tov112D) 2820 nM
inactive: Potency [7] | Potency [3] | Potency [4] | outcome [5] inactive [at 25.7 µM] | Potency [8] | Potency [6] | outcome (NIH3T3) | Potency (OV90)

CC[C@@H](C)[C@@H]1NC(=O)[C@@H]2CCCN2C(=O)[C@@H](CC(O)CCl)OC(=O)CCNC(=O)[C@H](C)N(C)C(=O)[C@H](C(C)C)N(C)C1=O (some centres not stated) (cyclo([NMeA][βAla][X7]P[aIle][NMeV]))
active: Potency [1] 608 nM | Potency [2] 483 nM | Potency (CRL-7250) 968 nM | Potency (HEK293) 685 nM | Potency (NIH3T3) 2430 nM | Potency (C33A) 4470 nM | Potency (Es-2) 4470 nM | Potency (OV90) 447 nM | Potency (PA-1) 1000 nM | Potency (Tov112D) 3550 nM
inactive: Potency [7] | Potency [3] | outcome [5] inactive [at 25.7 µM] | Potency [8] | Potency [6] | max response (HaCat) -21.3% | Potency (CASKI) | Potency (Tov-21-G)

CC[C@@]1(O)C(=O)OCc2c1cc1n(c2=O)Cc2cc3c(OC)cccc3nc2-1
inactive: Potency [7] | Potency [3] | outcome [5] | Potency [8] | Potency [6]
active: Potency [1] 7.1 nM | Potency [2] 10.1 nM | Potency (CRL-7250) 5080 nM | Potency (HEK293) 50.8 nM | Potency (HaCat) 114 nM | Potency (C33A) 631 nM | Potency (Hek293T) 1580 nM | Potency (OV90) 1120 nM | Potency (PA-1) 89.1 nM | Potency (Tov-21-G) 5620 nM | Potency (Tov112D) 224 nM

CN1CCN(c2nc3ccccc3nc2Cl)CC1
inactive: Potency [7] | Potency [1] | Potency [2] | Potency [3] | Potency [4] | outcome [5] | Potency [8] | Potency [6] | max response (CRL-7250) -8.1% | outcome (HEK293) | outcome (NIH3T3) | Potency (C33A) | Potency (CASKI) | Potency (Es-2) | Potency (Hek293T) | Potency (OV90) | Potency (PA-1) | Potency (Tov-21-G) | Potency (Tov112D)

N#Cc1ccc([C@H]2CCCC[C@H]2O)cc1C(F)(F)F
inactive: Potency [7] | Potency [1] | Potency [2] | Potency [3] | Potency [4] | outcome [5] | Potency [8] | Potency [6] | max response (CRL-7250) 1.6% | max response (HEK293) -11% | max response (HaCat) -7.91% | max response (NIH3T3) -1.88% | Potency (C33A) | Potency (CASKI) | Potency (Es-2) | Potency (Hek293T) | Potency (OV90) | Potency (PA-1) | Potency (Tov-21-G) | Potency (Tov112D)

C[C@@H]1C[C@@H](O)[C@]2(O)O[C@@H]3C[C@@]4(C=O)C(CC[C@@H]5C4CC[C@]4(C)[C@@H](C6=CC(=O)OC6)CC[C@]54O)C[C@H]3O[C@@H]2O1 (some centres not stated)
active: Potency [1] 56.3 nM | Potency [2] 79.6 nM | Potency (CRL-7250) 35.5 nM | Potency (HEK293) 44.7 nM | Potency (HaCat) 252 nM
inactive: Potency [7] | Potency [3] | Potency [4] | outcome [5] inactive [at 25.7 µM] | Potency [6] | Potency (C33A)
